Reference: PubChem BioAssay (NCI)
Compounds without any hit were thinned out: in the full panel of roughly 79,000, 15% have a hit. Calls of active or inactive are those of the source. No stated cut-off is given here; in the data, active means growth inhibition above about 70%; inactive means the rest.

Assays:
[1] = NCI Yeast Anticancer Drug Screen. Data for the rad52 strain (AID 147);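 further: 0% = growth of vehicle-treated control cultures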; settings: S. cerevisiae rad52 mutant growth inhibition, hits give high values
How it was run: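 The repair-mutant yeast strain was incubated with compounds, then growth was read and inhibition derived relative to vehicle.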

[2] = NCI Yeast Anticancer Drug Screen. Data for the wt1 strain (AID 149);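 further: 0% = growth of vehicle-treated wt1 cultures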; settings: S. cerevisiae wt1 strain (SPY 50644) growth inhibition, hits give high values
How it was run: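 The wt1 strain was treated with compounds, and growth was compared with vehicle-treated cultures to give inhibition.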

[3] = NCI Yeast Anticancer Drug Screen. Data for the rad50EPP+ strain (AID 151);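 further: 0% = growth of vehicle-treated control cultures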; settings: S. cerevisiae rad50 mutant strain, hits give high values
How it was run: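 Vehicle-normalised growth inhibition; rad50EPP+ yeast strain, altered in DNA damage repair, compound-treated.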

[4] = NCI Yeast Anticancer Drug Screen. Data for the mgt1 strain (AID 153); settings: S. cerevisiae mgt1 mutant growth inhibition, hits give high values
How it was run: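 Vehicle-normalized growth inhibition is determined in mgt1 yeast, a strain selected for a defined alteration in DNA repair or cell cycle control.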

[5] = NCI Yeast Anticancer Drug Screen. Data for the rad50 strain (AID 155);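 further: 0% = growth of vehicle-only cultures of the same strain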; settings: S. cerevisiae rad50 strain growth inhibition, hits give high values
How it was run: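 Cells are treated with compound, grown, and their growth is then scored against vehicle-only cultures of the same repair-deficient yeast strain.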

[6] = NCI Yeast Anticancer Drug Screen. Data for the mec2-1 strain (AID 157); settings: S. cerevisiae mec2-1 strain, hits give high values
How it was run: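 Mutant yeast (mec2-1) grown with compound; growth inhibition relative to vehicle control reported.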

[7] = NCI Yeast Anticancer Drug Screen. Data for the rad14 strain (AID 159);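 further: 0% = growth of vehicle-treated control cultures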; settings: S. cerevisiae rad14 strain growth inhibition, hits give high values
How it was run: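 Readout: yeast growth inhibition, referenced to vehicle-only cultures. Strain bears a defined alteration in DNA damage repair.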

[8] = NCI Yeast Anticancer Drug Screen. Data for the sgs1 mgt1 strain (AID 161);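 further: 0% = growth of cultures given vehicle only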; settings: S. cerevisiae sgs1 mgt1 strain, hits give high values
How it was run: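 Compounds are added to genetically altered yeast, and growth is compared with cultures given vehicle alone to give percent inhibition.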

[9] = NCI Yeast Anticancer Drug Screen. Data for the CLN2oe strain (AID 163);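 further: 0% = growth of vehicle-only control cultures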; settings: S. cerevisiae CLN2oe strain, hits give high values
How it was run: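 Compounds are applied to yeast harbouring a defined cell-cycle control change; reduced growth compared with vehicle-treated controls gives the value.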

[10] = NCI Yeast Anticancer Drug Screen. Data for the cln2 rad14 strain (AID 165);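 further: 0% = growth equal to vehicle treated cultures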; settings: S. cerevisiae cln2 rad14 strain, hits give high values
How it was run: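 Readout is yeast growth inhibition versus vehicle-treated controls, using a strain with cln2 and rad14 alterations exposed to compound.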

[11] = NCI Yeast Anticancer Drug Screen. Data for the bub3 strain (AID 167); settings: S. cerevisiae bub3 mutant strain, hits give high values
How it was run: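 Part of a panel of yeast mutants defective in DNA damage repair or cell cycle regulation. Each strain is grown with compound, and inhibition is calculated relative to solvent-treated cultures.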

[12] = NCI Yeast Anticancer Drug Screen. Data for the wt2 strain (AID 169);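 further: 0% = growth of vehicle-treated yeast cultures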; settings: S. cerevisiae wt2 strain growth inhibition, hits give high values
How it was run: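 Against vehicle-treated controls, the growth of yeast exposed to each compound was compared, and the inhibition was recorded.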

[13] = NCI Yeast Anticancer Drug Screen. Data for the mlh1 strain (AID 171);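 further: 0% = growth of vehicle-treated control cultures of the same strain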; settings: S. cerevisiae mlh1 strain growth inhibition, hits give high values
How it was run: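 Measured: yeast growth. Reference: vehicle-treated controls. Organism: strain with a defined alteration affecting DNA damage repair or cell cycle control, treated with compound.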

[14] = NCI Yeast Anticancer Drug Screen. Data for the sgs1 strain (AID 173);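 further: 0% = growth of vehicle-only control cultures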; settings: S. cerevisiae sgs1 mutant, hits give high values
How it was run: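 Each compound was added to cultures of the altered yeast strain. Growth was recorded, and inhibition was derived by comparison with vehicle controls.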

[15] = NCI Yeast Anticancer Drug Screen. Data for the mlh1 rad18 strain (AID 175); settings: S. cerevisiae mlh1 rad18 strain growth inhibition, hits give high values
How it was run: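 Genetically defined yeast (DNA repair-deficient) exposed to compounds; growth inhibition determined relative to vehicle.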

[16] = NCI Yeast Anticancer Drug Screen. Data for the rad18 strain (AID 177); settings: S. cerevisiae rad18 mutant growth inhibition, hits give high values
How it was run: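 Vehicle-treated cultures served as the baseline for scoring compound-induced growth inhibition in DNA-repair-mutant yeast.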

[17] = at 5.0 µM (retest, dose inferred, filed as 0.5)
[18] = at 50.0 µM (retest, dose inferred, filed as 5.0)

Measured: growth inhibition

c1ccc2c(c1)Cn1c-2nc2ccccc21
active: [1]; at 33.0 µM 78% | [1]; at 100.0 µM 97% | [2]; at 100.0 µM 94% | [3]; at 100.0 µM 95% | [4]; at 33.0 µM 74% | [4]; at 100.0 µM 98% | [5]; at 33.0 µM 75% | [5]; [18] 74% | [5]; at 50.0 µM 84.3% | [5]; at 100.0 µM 96% | [6]; [17] 73% | [6]; [18] 85% | [6]; at 100.0 µM 98% | [7]; at 100.0 µM 97% | [8]; [18] 84% | [9]; at 100.0 µM 96% | [10]; [18] 87% | [11]; [18] 86% | [11]; at 100.0 µM 97% | [12]; at 100.0 µM 94% | [13]; at 100.0 µM 96% | [14]; at 100.0 µM 92% | [15]; [18] 78% | [15]; at 50.0 µM 83.4% | [16]; at 100.0 µM 95%
inactive: [1]; at 1.2 µM 1% | [1]; at 3.7 µM 1% | [1]; at 11.0 µM 8% | [2]; at 1.2 µM -27% | [2]; at 3.7 µM -21% | [2]; at 11.0 µM -28% | [2]; at 33.0 µM 5% | [3]; at 1.2 µM 2% | [3]; at 3.7 µM -4% | [3]; at 11.0 µM 8% | [3]; at 33.0 µM 62% | [4]; at 1.2 µM 15% | [4]; at 3.7 µM 3% | [4]; at 11.0 µM 30% | [5]; at 1.2 µM -9% | [5]; at 3.7 µM 1% | [5]; [17] 49% | [5]; at 11.0 µM 24% | [6]; at 1.2 µM 9% | [6]; at 3.7 µM 7% | [6]; at 11.0 µM 13% | [6]; at 33.0 µM 53% | [6]; at 50.0 µM 69.5% | [7]; at 1.2 µM -19% | [7]; at 3.7 µM -17% | [7]; at 11.0 µM -12% | [7]; at 33.0 µM 33% | [8]; [17] -27% | [9]; at 1.2 µM -18% | [9]; at 3.7 µM 0% | [9]; at 11.0 µM -23% | [9]; at 33.0 µM 18% | [10]; [17] 54% | [11]; at 1.2 µM -11% | [11]; at 3.7 µM -5% | [11]; [17] 27% | [11]; at 11.0 µM 3% | [11]; at 33.0 µM 68% | [12]; at 1.2 µM -24% | [12]; at 3.7 µM -5% | [12]; at 11.0 µM -4% | [12]; at 33.0 µM 34% | [13]; at 1.2 µM -31% | [13]; at 3.7 µM -8% | [13]; at 11.0 µM 2% | [13]; at 33.0 µM 36% | [14]; at 1.2 µM -7% | [14]; at 3.7 µM -21% | [14]; at 11.0 µM -21% | [14]; at 33.0 µM 31% | [15]; [17] 50% | [16]; at 1.2 µM -7% | [16]; at 3.7 µM -4% | [16]; at 11.0 µM -1% | [16]; at 33.0 µM 25%

COc1ccc(N=N/C(=N\NC(=O)c2cc(Br)ccc2O)c2ccc(N(CCC#N)CCC#N)cc2OC)cc1
active: [1]; at 100.0 µM 71% | [5]; at 100.0 µM 82%
inactive: [1]; at 1.2 µM 29% | [1]; at 3.7 µM 44% | [1]; at 11.0 µM 44% | [1]; at 33.0 µM 57% | [2]; at 1.2 µM 15% | [2]; at 3.7 µM 17% | [2]; at 11.0 µM 9% | [2]; at 33.0 µM 5% | [2]; at 100.0 µM 51% | [3]; at 1.2 µM -4% | [3]; at 3.7 µM -7% | [3]; at 11.0 µM -11% | [3]; at 33.0 µM -19% | [3]; at 100.0 µM 24% | [4]; at 1.2 µM 33% | [4]; at 3.7 µM 35% | [4]; at 11.0 µM 24% | [4]; at 33.0 µM 46% | [4]; at 100.0 µM 69% | [5]; at 1.2 µM 46% | [5]; at 3.7 µM 43% | [5]; [17] 20% | [5]; at 11.0 µM 49% | [5]; at 33.0 µM 59% | [5]; [18] 25% | [5]; at 50.0 µM 45.1% | [6]; at 1.2 µM -4% | [6]; at 3.7 µM -6% | [6]; [17] 22% | [6]; at 11.0 µM -8% | [6]; at 33.0 µM 13% | [6]; [18] 24% | [6]; at 50.0 µM 43.4% | [6]; at 100.0 µM 31% | [7]; at 1.2 µM 33% | [7]; at 3.7 µM 26% | [7]; at 11.0 µM 21% | [7]; at 33.0 µM 3% | [7]; at 100.0 µM 45% | [8]; [17] -8% | [8]; [18] 69% | [8]; at 50.0 µM 8.9% | [9]; at 1.2 µM 11% | [9]; at 3.7 µM 14% | [9]; at 11.0 µM 24% | [9]; at 33.0 µM 33% | [9]; at 100.0 µM 28% | [10]; [17] -4% | [10]; [18] 32% | [10]; at 50.0 µM 30.9% | [11]; at 1.2 µM 28% | [11]; at 3.7 µM 14% | [11]; [17] 19% | [11]; at 11.0 µM 16% | [11]; at 33.0 µM 49% | [11]; [18] 69% | [11]; at 50.0 µM 43.4% | [11]; at 100.0 µM 68% | [12]; at 1.2 µM -20% | [12]; at 3.7 µM -11% | [12]; at 11.0 µM -15% | [12]; at 33.0 µM -9% | [12]; at 100.0 µM 65% | [13]; at 1.2 µM 33% | [13]; at 3.7 µM 35% | [13]; at 11.0 µM 24% | [13]; at 33.0 µM 46% | [13]; at 100.0 µM 69% | [15]; [17] 20% | [15]; [18] 26% | [15]; at 50.0 µM 65.4% | [16]; at 1.2 µM 14% | [16]; at 3.7 µM 20% | [16]; at 11.0 µM 18% | [16]; at 33.0 µM 33% | [16]; at 100.0 µM 49%

Cc1cc(O)c2c(c1O)C(=O)C13C(=C2O)C(=O)C2C(O)C1C1C(O)C3C(=O)C3=C(O)c4c(O)cc(C)c(O)c4C(=O)C321 (stereo not drawn)
active: [1]; at 33.0 µM 89% | [1]; at 100.0 µM 90% | [2]; at 33.0 µM 80% | [2]; at 100.0 µM 85% | [4]; at 33.0 µM 86% | [4]; at 100.0 µM 82% | [5]; at 33.0 µM 79% | [5]; [18] 84% | [5]; at 50.0 µM 77.3% | [5]; at 100.0 µM 80%
inactive: [1]; at 1.2 µM 28% | [1]; at 3.7 µM 39% | [1]; at 11.0 µM 58% | [2]; at 1.2 µM -7% | [2]; at 3.7 µM 2% | [2]; at 11.0 µM 38% | [3]; at 1.2 µM 4% | [3]; at 3.7 µM 3% | [3]; at 11.0 µM -4% | [3]; at 33.0 µM 1% | [3]; at 100.0 µM -38% | [4]; at 1.2 µM 5% | [4]; at 3.7 µM 26% | [4]; at 11.0 µM 61% | [5]; at 1.2 µM 29% | [5]; at 3.7 µM 37% | [5]; [17] 12% | [5]; at 11.0 µM 51% | [6]; at 1.2 µM 19% | [6]; at 3.7 µM 34%
